Results as given in PubChem BioAssay.
Active and inactive are the calls of the source.

How the values were obtained:
[1] = small molecules captured by biotinylated probe aFSTL3 – biochemical, small-molecule microarray, fluorescence 635/667, stem cell growth factor project, primary screen (AID 1064); conditions: higher = more signal;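 also: measures binding of the biotinylated anti-FSTL3 antibody to printed compounds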
[2] = binders from COS7 lysate, DM2A8 probe, primary screen, torsin A project, cell lysate, small-molecule microarray, fluorescence 635/667 (AID 1065); conditions: higher = more signal, COS7 lysate expressing mutant human TOR1A
[3] = small molecules captured by biotinylated probe aFGF2 – biochemical, small-molecule microarray, fluorescence 635/667, stem cell growth factor project, primary screen (AID 1067); conditions: higher = more signal;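 also: measures binding of biotinylated aFGF2 protein to printed compounds on slides; z-score merges feature fluorescence and signal-to-noise across triplicate slides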
[4] = small molecules captured by biotinylated probe aFGF10 – biochemical, small-molecule microarray, fluorescence 635/667, stem cell growth factor project, primary screen (AID 1071); conditions: higher = more signal;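 also: score merges 667 nm spot intensity and signal to noise from triplicate slides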
[5] = molecular target: Neurogenic locus notch homolog protein 2 (Homo sapiens) (UniProt Q04721); test: small molecules binding Notch2 protein – biochemical, small-molecule microarray, 635 nm fluorescence, stem cell growth factors, primary screen (AID 1073); conditions: higher = more signal
Sequence of Neurogenic locus notch homolog protein 2 (Homo sapiens) (Q04721 whole entry, looked up, canonical isoform): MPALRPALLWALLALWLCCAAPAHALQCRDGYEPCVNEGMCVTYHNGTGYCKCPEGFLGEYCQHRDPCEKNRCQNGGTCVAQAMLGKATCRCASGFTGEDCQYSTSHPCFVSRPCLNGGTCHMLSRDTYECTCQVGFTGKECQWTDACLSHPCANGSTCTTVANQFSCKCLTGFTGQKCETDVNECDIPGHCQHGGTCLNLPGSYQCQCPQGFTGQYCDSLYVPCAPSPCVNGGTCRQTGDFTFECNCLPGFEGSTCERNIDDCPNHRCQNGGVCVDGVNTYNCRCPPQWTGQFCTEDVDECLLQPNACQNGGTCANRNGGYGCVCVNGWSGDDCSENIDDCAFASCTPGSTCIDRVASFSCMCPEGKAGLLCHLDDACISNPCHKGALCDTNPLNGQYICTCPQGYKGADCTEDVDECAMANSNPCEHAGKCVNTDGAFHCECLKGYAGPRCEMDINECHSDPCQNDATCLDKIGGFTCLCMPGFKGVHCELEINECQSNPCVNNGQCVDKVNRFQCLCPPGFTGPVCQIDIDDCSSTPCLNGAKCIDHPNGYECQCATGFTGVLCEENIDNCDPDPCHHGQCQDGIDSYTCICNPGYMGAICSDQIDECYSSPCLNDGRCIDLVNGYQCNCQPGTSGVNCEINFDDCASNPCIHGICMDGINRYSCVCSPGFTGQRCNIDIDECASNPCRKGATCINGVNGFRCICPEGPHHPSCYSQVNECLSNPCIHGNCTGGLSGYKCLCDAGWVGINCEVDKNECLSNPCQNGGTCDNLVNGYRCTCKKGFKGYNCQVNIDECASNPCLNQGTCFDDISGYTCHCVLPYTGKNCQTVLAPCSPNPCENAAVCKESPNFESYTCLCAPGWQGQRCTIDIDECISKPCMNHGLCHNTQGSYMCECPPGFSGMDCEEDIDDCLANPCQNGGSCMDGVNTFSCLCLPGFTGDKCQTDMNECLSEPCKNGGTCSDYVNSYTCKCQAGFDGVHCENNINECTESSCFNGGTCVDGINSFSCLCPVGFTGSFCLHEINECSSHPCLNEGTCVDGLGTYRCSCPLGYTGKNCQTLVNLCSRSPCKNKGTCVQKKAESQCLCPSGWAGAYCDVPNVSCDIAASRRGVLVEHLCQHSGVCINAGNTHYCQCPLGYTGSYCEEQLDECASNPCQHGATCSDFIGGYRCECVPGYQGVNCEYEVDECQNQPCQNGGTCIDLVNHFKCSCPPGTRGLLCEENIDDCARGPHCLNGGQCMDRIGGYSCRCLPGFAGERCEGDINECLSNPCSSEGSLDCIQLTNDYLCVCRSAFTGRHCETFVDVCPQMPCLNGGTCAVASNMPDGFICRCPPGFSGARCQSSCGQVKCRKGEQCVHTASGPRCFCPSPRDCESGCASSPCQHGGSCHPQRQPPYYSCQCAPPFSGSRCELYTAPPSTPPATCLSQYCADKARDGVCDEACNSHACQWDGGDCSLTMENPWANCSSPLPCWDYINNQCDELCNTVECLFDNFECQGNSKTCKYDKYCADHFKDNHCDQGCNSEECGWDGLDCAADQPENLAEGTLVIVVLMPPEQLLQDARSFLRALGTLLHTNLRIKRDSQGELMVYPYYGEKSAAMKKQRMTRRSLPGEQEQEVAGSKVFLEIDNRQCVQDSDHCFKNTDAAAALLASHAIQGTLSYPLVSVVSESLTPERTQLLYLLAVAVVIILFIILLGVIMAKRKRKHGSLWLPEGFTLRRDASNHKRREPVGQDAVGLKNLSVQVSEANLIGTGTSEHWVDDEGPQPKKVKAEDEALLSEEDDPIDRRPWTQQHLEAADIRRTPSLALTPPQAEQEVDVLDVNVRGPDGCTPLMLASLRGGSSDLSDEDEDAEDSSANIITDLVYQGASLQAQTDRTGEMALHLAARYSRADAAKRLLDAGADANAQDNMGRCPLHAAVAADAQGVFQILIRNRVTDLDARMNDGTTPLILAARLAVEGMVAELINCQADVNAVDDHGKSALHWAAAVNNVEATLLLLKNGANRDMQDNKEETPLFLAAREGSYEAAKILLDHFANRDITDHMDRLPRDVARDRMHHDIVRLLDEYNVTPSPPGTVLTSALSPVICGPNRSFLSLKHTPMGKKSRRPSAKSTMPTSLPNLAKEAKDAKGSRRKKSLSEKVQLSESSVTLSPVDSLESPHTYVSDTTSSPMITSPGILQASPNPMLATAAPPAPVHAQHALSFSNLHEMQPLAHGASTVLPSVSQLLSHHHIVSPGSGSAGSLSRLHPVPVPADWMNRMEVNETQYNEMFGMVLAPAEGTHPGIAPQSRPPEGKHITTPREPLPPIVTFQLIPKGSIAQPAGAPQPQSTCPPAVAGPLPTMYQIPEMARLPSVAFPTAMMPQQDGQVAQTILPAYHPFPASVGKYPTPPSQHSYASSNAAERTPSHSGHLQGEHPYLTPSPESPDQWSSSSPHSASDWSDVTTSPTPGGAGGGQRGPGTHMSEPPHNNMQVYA

[6] = molecular target: Pro-neuregulin-1, membrane-bound isoform (Homo sapiens) (UniProt Q02297); test: small molecules binding neuregulin-1 protein – biochemical, small-molecule microarray, fluorescence 635/667, psychiatric disease protein project, primary screen (AID 1075); conditions: NRG1 binding, 635 nm fluorescence, higher = more signal;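 also: score combines 667 nm spot fluorescence with signal to noise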
Sequence of Pro-neuregulin-1, membrane-bound isoform (Homo sapiens) (Q02297 whole entry, looked up, the tested form may be a part, canonical isoform): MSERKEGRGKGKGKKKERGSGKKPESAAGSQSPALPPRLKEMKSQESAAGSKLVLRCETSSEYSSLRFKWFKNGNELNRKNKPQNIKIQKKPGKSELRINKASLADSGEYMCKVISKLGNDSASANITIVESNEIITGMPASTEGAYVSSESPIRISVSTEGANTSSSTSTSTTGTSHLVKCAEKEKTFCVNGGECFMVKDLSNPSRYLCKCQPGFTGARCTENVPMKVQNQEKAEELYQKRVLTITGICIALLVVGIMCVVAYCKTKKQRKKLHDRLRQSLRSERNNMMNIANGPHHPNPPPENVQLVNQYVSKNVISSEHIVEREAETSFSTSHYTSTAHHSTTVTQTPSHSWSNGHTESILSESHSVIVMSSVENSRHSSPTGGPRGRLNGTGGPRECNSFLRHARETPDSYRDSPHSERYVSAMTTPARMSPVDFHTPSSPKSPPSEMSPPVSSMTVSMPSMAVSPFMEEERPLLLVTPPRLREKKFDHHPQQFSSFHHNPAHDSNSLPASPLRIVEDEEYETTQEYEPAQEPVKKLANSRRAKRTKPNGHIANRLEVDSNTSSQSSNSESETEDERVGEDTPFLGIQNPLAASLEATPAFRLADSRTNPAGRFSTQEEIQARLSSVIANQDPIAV

[7] = tested on: Neuregulin-1 EGF-like domain; test: small molecules binding NRG1 EGF domain – biochemical, small-molecule microarray, 635 nm fluorescence, primary screen (AID 1081); conditions: higher = more signal;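 also: binding of the protein to compounds printed on small-molecule microarray slides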
[8] = FRG1 expression reporter modulators in myotubes – cell-based, C2C12 myotubes, firefly/Renilla luciferase, luminescence, FRG1 inhibition for FSHD, primary screen (AID 1084); conditions: FRG1 promoter luciferase, higher = more signal, called active from +8 up or from −8 down
[9] = small molecules captured by biotinylated probe aFST – biochemical, small-molecule microarray, fluorescence 635/667, stem cell growth factor project, primary screen (AID 1086); conditions: higher = more signal;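 also: score merges 667 nm fluorescence with signal-to-noise of each printed compound spot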
[10] = binders of probe aHhip on microarray, primary screen, stem cell growth factor project, biochemical, small-molecule microarray, fluorescence 635/667 (AID 1087); conditions: higher = more signal;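 also: score merges spot fluorescence at 667nm with spot signal to noise ratio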
[11] = tested on: PRMT1 (protein arginine N-methyltransferase 1); test: small molecules binding arginine methyltransferase PRMT1 – biochemical, small-molecule microarray, 635 nm fluorescence, primary screen (AID 1088); conditions: higher = more signal;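 also: binding of Prmt1 protein to compounds spotted on small-molecule microarray slides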
[12] = growth effects on S. cerevisiae YJM789 – YJM789 clinical isolate, OD600, 24 h, basal, primary screen (AID 1089); conditions: higher = more signal, called active from +8 up or from −8 down;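 also: growth of clinical yeast isolate S. cerevisiae YJM 789 seeded 1000 cells per well; test concentration not given here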
[13] = S. pombe growth modifiers, basal conditions – strain 972, OD600, 24 h, no modulator, primary screen (AID 1090);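 also: basal condition with compound alone and no growth modifier present; test concentration not given here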; conditions: S. pombe 972 growth, higher = more signal, called active from +8 up or from −8 down
[14] = budding yeast growth modifiers under rapamycin – strain BY4716, OD600, 96 h, primary screen (AID 1091); also: test concentration not given here; conditions: S. cerevisiae BY4716 + rapamycin, higher = more signal, called active from +8 up or from −8 down
[15] = molecular target: Torsin-1A-interacting protein 2 (Homo sapiens) (UniProt Q8NFQ8); test: small molecules binding lysate-expressed LULL1 – cell lysate, human LULL1 lysate, 635/667 nm fluorescence, primary screen (AID 1092); conditions: small-molecule microarray, hLULL1 lysate binding, 635 nm fluorescence; higher = more signal;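 also: probe is lysate of COS7 cells overexpressing human LULL1; score merges per-feature 667 nm fluorescence with signal-to-noise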
Sequence of Torsin-1A-interacting protein 2 (Homo sapiens) (Q8NFQ8 whole entry, looked up): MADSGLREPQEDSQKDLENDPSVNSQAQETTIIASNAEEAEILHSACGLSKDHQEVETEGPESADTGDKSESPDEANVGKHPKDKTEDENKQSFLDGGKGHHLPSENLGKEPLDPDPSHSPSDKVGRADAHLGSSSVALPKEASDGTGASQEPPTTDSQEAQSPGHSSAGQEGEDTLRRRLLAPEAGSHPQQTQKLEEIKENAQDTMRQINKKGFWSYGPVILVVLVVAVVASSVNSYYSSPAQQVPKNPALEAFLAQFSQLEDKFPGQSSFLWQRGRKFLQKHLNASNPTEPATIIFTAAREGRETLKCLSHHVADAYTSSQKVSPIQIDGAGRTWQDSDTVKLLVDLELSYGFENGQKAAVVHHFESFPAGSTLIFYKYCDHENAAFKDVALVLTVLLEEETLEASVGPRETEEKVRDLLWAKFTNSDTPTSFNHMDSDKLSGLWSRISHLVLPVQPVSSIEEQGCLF

[16] = optical density change of DRC41 E. coli – strain DRC41, OD650, 24 h, E. coli filamentation project, primary screen (AID 1093);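 also: MC1000 strain lacking acrAB efflux and sulA so SOS filamentation is blocked; test concentration not given here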; conditions: E. coli DRC41 growth, higher = more signal, called active from +8 up or from −8 down
[17] = probe aLefty2 binding to arrayed compounds – biochemical, biotinylated probe, 635/667 nm fluorescence, primary screen (AID 1094); conditions: small-molecule microarray, higher = more signal;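 also: score merges spot fluorescence near 667 nm with spot signal-to-noise ratio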
[18] = tested on: Noggin (protein binding on small-molecule microarray); test: small molecules binding Noggin protein – biochemical, 635/667 nm fluorescence, primary screen (AID 1095); conditions: 635 nm fluorescence, higher = more signal;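 also: score merges 667 nm feature fluorescence with signal to noise over triplicate slides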
[19] = molecular target: Neurogenic locus notch homolog protein 3 (Homo sapiens) (UniProt Q9UM47); test: small molecules binding NOTCH3 protein – biochemical, 635/667 nm fluorescence, primary screen (AID 1096); conditions: small-molecule microarray, 635 nm fluorescence, higher = more signal
[20] = probe aEGFR binding to arrayed compounds – biochemical, biotinylated probe, 635/667 nm fluorescence, primary screen (AID 1097); conditions: small-molecule microarray, higher = more signal;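 also: probe is a biotinylated anti-EGFR antibody binding compounds printed on slides; score combines fluorescence near 667 nm and signal to noise of each spot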

| Structure (SMILES) | composite z-score [1] | composite z-score [2] | composite z-score [3] | composite z-score [4] | composite z-score [5] | composite z-score [6] | composite z-score [7] | z-score [8] | composite z-score [9] | composite z-score [10] | composite z-score [11] | z-score [12] | z-score [13] | z-score [14] | composite z-score [15] | z-score [16] | composite z-score [17] | composite z-score [18] | composite z-score [19] | composite z-score [20] |
| --- | --- | --- | --- | --- | --- | --- | --- | --- | --- | --- | --- | --- | --- | --- | --- | --- | --- | --- | --- | --- |
| C=C(CCCC)/C(=C/C[C@@H](OC(=O)c1ccncc1)c1ccc(OCCO)cc1)c1cnc2ccccc2c1 | 0.201 | 0.379 | 0.0166 | 1.19 | 1.48 | 0.227 | 0.841 | -0.723 (inactive) | 0.265 | -0.176 | 1.52 | 0.594 (inactive) | -1.59 (inactive) | 0.524 (inactive) | 0.447 | 1.48 (inactive) | -0.0523 | 1.72 | 1.06 | -0.0243 |
| COc1ccc(C(=O)Nc2cccc(CN3C(=O)[C@@]4(O[C@@H](CCO)[C@H]([Si](C)(C)c5ccc(OC)cc5)[C@H]4C)c4ccccc43)c2)cc1 | 0.457 | -0.0176 | -0.0784 | 0.19 | 0.0782 | -0.0498 | 0.984 | -3.53 (inactive) | 0.0018 | -0.216 | 0.95 | 0.324 (inactive) | -9.44 (active) | 0.2 (inactive) | 1.35 | 1.68 (inactive) | 0.0005 | 0.297 | 0.0772 | -0.155 |
| CC1CC/C=C\[C@H]2OC34C=CCN(C(C)C)C(=O)[C@H]3N(C(CO)C(C)C)C(=O)[C@@H]4C2C(=O)O1 (stereo not given in full) | 1.54 | -0.267 | -0.0985 | -0.365 | -0.662 | -0.593 | 0.475 | -0.416 (inactive) | -0.422 | -0.0994 | -0.825 | 0.959 (inactive) | -1.84 (inactive) | -0.631 (inactive) | 1.55 | 2.14 (inactive) | -0.0229 | -0.684 | -0.274 | -0.154 |
| [N-]=[N+]=NCc1ccccc1C[C@@]1(C(=O)O)N=C(c2ccc(OCCCO)cc2)O[C@@H]1c1ccccc1 | 0.673 | -0.231 | -0.134 | -0.927 | -0.0526 | 1.86 | 0.754 | -1.08 (inactive) | 0.0724 | -0.226 | 0.244 | -0.921 (inactive) | -1.23 (inactive) | -1.22 (inactive) | 2.45 | 0.41 (inactive) | 0.0424 | -0.811 | -0.364 | -0.221 |
| COC(=O)c1c2oc(c1C(=O)OC)C(=O)N[C@@H](C(C)C)Cn1nncc1C1(CCCCC1)NC(=O)N[C@H](CO)CC2 | -0.07 | 0.178 | -0.129 | 0.147 | -0.294 | 0.969 | 0.625 | -0.993 (inactive) | -0.103 | 0.0373 | -0.143 | 0.0957 (inactive) | -0.99 (inactive) | -0.787 (inactive) | 2.02 | 2.28 (inactive) | -0.208 | -0.494 | -0.373 | -0.144 |
| CCCNC(=O)[C@@H]1c2ccccc2C(=O)N(Cc2cc(C(F)(F)F)cc(C(F)(F)F)c2)[C@H]1c1ccc(CO)cc1 | 0.684 | -0.27 | 0.0064 | 0.0859 | 0.394 | 0.519 | 1.2 | -0.0626 (inactive) | 0.361 | 0.0895 | 1.09 | 0.73 (inactive) | -1.69 (inactive) | -0.262 (inactive) | 1.34 | 0.315 (inactive) | 0.0758 | 0.261 | 0.523 | -0.0255 |
| COC(=O)C(CC#Cc1ccc2c(c1)[C@]1(C(=O)N2)[C@H](C(=O)O)[C@H]2C(=O)O[C@H](c3ccccc3)[C@H](c3ccccc3)N2[C@@H]1c1ccc(OCCO)cc1)C(=O)OC | -0.0148 | 1.74 | -0.0144 | 0.767 | 1.17 | 2.11 | 1.31 | -1.19 (inactive) | 0.6 | -0.0994 | 1.55 | 0.299 (inactive) | -1.91 (inactive) | -1.38 (inactive) | 3.03 | 3.49 (inactive) | -0.0816 | 0.245 | 0.983 | -0.0728 |
| COc1ccc([Si](C)(C)[C@H]2[C@H](CC(=O)N3Cc4ccccc4C[C@H]3CO)O[C@@]3(C(=O)N(Cc4cccc(N5C(=O)COc6ccccc65)c4)c4ccccc43)[C@@H]2C)cc1 | -0.187 | 0.572 | -0.12 | 0.429 | 0.659 | 0.838 | 1.08 | -3.08 (inactive) | 0.203 | 0.0873 | 1.47 | -0.41 (inactive) | 0.349 (inactive) | 2.29 (inactive) | 1.89 | 1.86 (inactive) | -0.116 | 1.56 | 1.11 | -0.0192 |
| CC(C)(C)OC(=O)CC[C@]1(C(=O)NCc2ccccc2)N=C(c2ccc(OCCCO)cc2)O[C@H]1c1ccccc1N=[N+]=[N-] | 1.4 | 1.11 | 0.231 | 0.907 | 1.65 | 1.91 | 1.26 | 1.14 (inactive) | 1.62 | -0.248 | 1.55 | -0.182 (inactive) | -0.654 (inactive) | 2.97 (inactive) | 3.41 | 0.876 (inactive) | 0.782 | 1.69 | 1.02 | 0.593 |
| C=CCNC(=O)[C@@H]1[C@H]2C(=O)O[C@H](c3ccccc3)[C@H](c3ccccc3)N2[C@H](c2ccc(O)cc2)[C@@]12C(=O)N(C(=O)OCCOC)c1ccc(C#Cc3ccc(OC)cc3)cc12 | -0.828 | 0.974 | -0.0761 | 0.856 | 1.34 | 1.41 | 1.16 | -0.374 (inactive) | 0.316 | -0.0994 | 1.55 | 0.342 (inactive) | 0.1 (inactive) | 2.6 (inactive) | 2.08 | 2.2 (inactive) | -0.111 | 0.605 | 1.12 | -0.0674 |
